Assay results reported in ChEMBL document CHEMBL3988442, “University of Dundee, Small-Polar-MMV Screening Library” (2021).
“And” between values parts separate entries of the source, which are not always exact repeats. Equal values may be shown once. About 290 (0.85%) of roughly 34,000 compounds showed an effect of 50% or more. The entries come from a sample that favours strong results as a whole.

System: Plasmodium falciparum
Assay: Plasmodium falciparum sporozoite viability assay
Format: functional, organism-based
Set-up: scale not given: in the data most compounds retested in dose-response had high values

Row | SMILES | Percent Effect (10 mM as filed; unlikely as a test dose) | Percent Effect [%]
1 | Cc1cccc(-c2noc([C@@H]3Cc4nc[nH]c4CN3)n2)c1 | 77.23% and 75.76% | 
2 | CC(=O)N1Cc2ccccc2CC1C(=O)Nc1cc(C)ccn1 (stereo not given) | 71.78% and 85.23% | 
3 | Cc1nc(Nc2nccs2)cc(C2CCCN2)n1.Cl (stereo not given) |  | -7.871
4 | Cc1csc(NC(=O)c2cnc(C3CCCN(C)C3)cn2)n1 (stereo not given) | 50.33% and 85.32% and 71.26% | 
5 | Cn1nccc1CNC(=O)CCn1nc(C(F)(F)F)c(Cl)c1C1CC1 |  | 10.43
6 | CNCC(=O)N[C@H]1CN(c2nc(C)c3c(n2)CCCC3)C[C@@H]1C1CC1 | 74.85% and 85.09% | 
7 | O=C(O)C(F)(F)F.O=C(O)C(F)(F)F.c1cncc(C2COC3(CCN(Cc4cccs4)CC3)C2)c1 (stereo not given) |  | -1.667
8 | O=C(CN1CCC(c2cc(=O)n3c(n2)CCCCC3)CC1)N1CCCC1 |  | -0.7803
9 | Cc1nnc2n1CCN(C(=O)c1cc(C)n(-c3cccnc3)c1C)C2 | -3.499% and -16.38% and -11.58% | 
10 | OCC1CCCN1c1cc(NCc2ccsc2)ncn1 (stereo not given) |  | 11.95
11 | Cc1nn(C)c(Cl)c1C1CCCN1C(=O)c1cnn(C)c1C1CC1 (stereo not given) |  | 4.376
12 | Cn1cc(N2CCCC(NCc3cccc4c3OCCCO4)C2)cn1 (stereo not given) |  | 11.2
13 | CCC(=O)NC1CCCN(C(=O)Nc2cc(-c3ccccc3)on2)C1 (stereo not given) | 86.86% and 95.97% | 
14 | CN(C)CCCn1cnc2cc(NC(=O)c3n[nH]c4c3CCC4)ccc21 | -35.39% and -25.92% | 
15 | Cc1ccc(NC(=O)Cn2cc(I)cn2)cc1 | -17.48% and -21.7% and -14.78% | 
16 | Cc1cccc(-n2c(C)cc(C(=O)N3CCn4c(C)nnc4C3)c2C)c1 | 50.81% and 47.19% and 51.44% | 
17 | CCn1ncc2c1CCCC2NCc1ccc(OC)c(C)c1 (stereo not given) |  | 1.069
18 | COCC(=O)N1CC(c2ccnc(Nc3ccc(C)cn3)n2)C1 | 0.1159% and 3.964% and -12.15% | 
19 | Cc1cccc(NC2CCN(C(=O)Nc3ccc(F)c(F)c3)CC2)n1 | 48.63% and 63.22% and 54.45% | 
20 | c1csc(-c2noc(CN3CCCC3Cn3cccn3)n2)c1 (stereo not given) | -21.92% and -8.385% and -5.28% | 
21 | Cc1nc(-c2nc(C(=O)N3CCOCC3)c3ccccn23)cn1C(C)C | 54.88% and 55.7% | 
22 | O=C(Cc1ccc(F)cc1)N1CCn2c(Cn3cncn3)cnc2C1 |  | 8.505
23 | COCC(=O)N1CC[C@@H]2O[C@H](COCc3ccncc3)CC[C@@H]21.O=C(O)C(F)(F)F |  | -3.886
24 | Cc1nc(C)c(COc2ccc(S(=O)(=O)N(C)C)cc2)s1 | 5.36% and 0% and 2.114% | 
25 | Cc1cc(N2CCC3(CCCN(CCO)C3=O)C2)nc2cc(Cl)ccc12 (stereo not given) |  | -0.3581
26 | Cn1nc(CNC(=O)c2ccc(OC(F)(F)F)cc2)c2c1CCOC2 |  | -1.164
27 | COCCOc1ccc(F)cc1NCc1nc2ccccc2n1C | 8.05% and -7.699% and 5.859% | 
28 | COc1cccc(-n2cc(CN(C)C(=O)c3cc[nH]n3)cn2)c1 | -69.36% and -66.93% | 

Row | SMILES | Percent Effect (10 mM as filed; unlikely as a test dose) | Percent Effect [%]
29 | Nc1cccc(C2CN(C(=O)CN3CCOCC3)CCO2)n1 (stereo not given) |  | 3.517
30 | CCOc1cc([C@H]2N[C@@H](c3nc(C)cs3)Cc3ccsc32)ccc1OC |  | 5.89
31 | CN1CCC(c2n[nH]cc2-c2ccnc(N)c2)C1 (stereo not given) |  | 2.531
32 | COc1cccc(-n2c(C)cc(C(=O)NC(C)(C)C(N)=O)c2C)c1 |  | 5.357
33 | CN1CCC(c2cnc(NCc3nccn3C)cn2)CC1 | 45.14% and 64.85% and 67.7% | 
34 | COCCN(C)c1ccc(NCc2cccnc2)nc1 | 21.13% and 22.11% | 
35 | CCOC[C@H]1CC[C@H]2[C@H](CCN2C(=O)c2cnccn2)O1 |  | 7.105
36 | CCOc1ccnc(N2CCN(C(=O)c3c(CC)noc3C)CC2)n1 |  | -6.802
37 | Cc1cccc(Nc2nccnc2C2CCCN2CC(N)=O)n1 (stereo not given) |  | 7.262
38 | COCc1noc(-c2ccc(N3CCCCC3CO)nc2)n1 (stereo not given) | 100.3% and 99.37% and 102% | 
39 | Cn1c(C2CC2)nc2c1CCN(Cc1nc3ccccc3s1)C2 | 48.9% and 53.74% | 
40 | NC(=O)Cn1c(CO)cnc1SCC(=O)NCc1ccccc1Cl | -15.15% and -22% | 
41 | CN1CC2(CCCN(Cc3nnc(-c4ccco4)o3)CC2)OC1=O (stereo not given) | -3.132% and -3.886% | 
42 | Cc1ccc2c(c1)CN(C(=O)c1cnc(C)cn1)C(CN(C)C)CO2.Cl (stereo not given) |  | -2.552
43 | O=C(O)c1cc(S(=O)(=O)Nc2ccc(F)c(Cl)c2)cc2c1OCCO2 |  | 12.45
44 | CSc1cc2c(cc1NC(=O)NCc1ccncc1)OCCO2 | -14.95% and -16.58% | 
45 | CN(C)c1ccc(C(=O)N2CCN(CC(O)C(C)(C)C)CC2)nn1 (stereo not given) |  | -6.949
46 | CCc1nccn1C1CCCN(C(=O)CCOCC(F)(F)F)C1 (stereo not given) | 0.2657% and 18.61% and -4.801% | 
47 | Cn1cc(-c2cnc(N3CCOCC3)nc2)cc1C(=O)N1CCOCC1 | -17.52% and -24.5% and -14.42% | 
48 | O=C(Cn1cc(Cl)cn1)Nc1ccc2c(c1)OCO2 | -26.57% and -36.31% | 
49 | O=C(CCc1ccsc1)Nc1ccnn1C1CCS(=O)(=O)C1 (stereo not given) |  | -2.999
50 | CCc1ccc(C(=O)O)cc1S(=O)(=O)Nc1ccc(F)c(C#N)c1 |  | 9.76
51 | Cc1nn2c(N3CCC(O)CC3)cc(-c3ccccc3)nc2c1C |  | -9.448
52 | CC(C)C(NC(=O)Nc1ccccn1)c1cccs1 (stereo not given) |  | 14.64
53 | CC(NCC1=Cc2cc(Cl)ccc2OC1)c1nnc2n1CCCC2 (stereo not given) |  | -0.2255
54 | CN(C)C(=O)CN1CCCC1c1nccnc1Nc1ccccn1 (stereo not given) |  | -3.467
55 | Cc1nc2cc(O)nn2c(C)c1CCC(=O)NCc1cc(Br)cs1 |  | 3.643
